Measured values from ChEMBL document CHEMBL4513146, “CO-ADD screening of Karazin Kharkiv National University (Ukraine) compounds”.
Entries with a potency or affinity are not part of this list.

What was measured:
[1] = tested on: Klebsiella pneumoniae; conditions: Concentration 32 ug.mL-1;; ASSAY_TEST Inhibition of Bacterial Growth; detection method Absorption (OD600); MEDIA CAMHB; plate type 384well; NBS; CORNING #3640; time 18 hr
[2] = tested on: Candida albicans; conditions: Concentration 32 ug.mL-1; ASSAY_TEST Inhibition of Fungal Growth; detection method Absorption (OD530)
[3] = tested on: Cryptococcus neoformans; conditions: Concentration 32 ug.mL-1; ASSAY_TEST Inhibition of Fungal Growth; detection method Resazurin; Absorption (OD600-OD570); plate type 384well; NBS; CORNING #3640

Structure (SMILES) | Inhibition [1] [%] | Inhibition [2] [%] | Inhibition [3] [%]
CCCc1nnc2c(=O)n(CC(=O)Nc3ccc(C(C)=O)cc3)c3ccccc3n12 | 3.81 | -1.78 | -9.17
COc1cccc(NC(=O)Cn2nc3ccc(SCc4ccc(Cl)cc4)nn3c2=O)c1 | 6.69 | 11.57 | -15.62
Cc1cc2nn(CC(=O)Nc3ccc(F)cc3F)c(=O)n2c(Nc2ccc(C)c(F)c2)n1 | 8.43 | 24.78 | -2.94
Cc1nnc2ccc(S(=O)(=O)N(Cc3ccc(F)cc3)c3ccc4c(c3)OCO4)cn12 | 13.79 | 1.73 | -7.24
COc1ccc(-c2cc3c4nn(CC(=O)Nc5ccc6c(c5)OCO6)c(=O)n4ccn3n2)cc1 | 2.73 | 15.19 | -14.04
Cc1ccc(NC(=O)Cn2nc3ccc(SC(C)(C)C)nn3c2=O)c(Cl)c1 | 7.92 | 7.14 | -20.56
Cc1cccc(N(C)C(=O)Cn2nc3cc(C)nc(Nc4ccc(F)c(C)c4)n3c2=O)c1 | 4.58 | 2.18 | -4.41
O=c1n(Cc2nc(-c3ccc(F)cc3)no2)nc2ccc(-c3ccccc3)nn12 | 18.38 | -1.53 | -18.94
COc1ccc(NC(=O)Cn2nc3c(Oc4cccc(F)c4)nccn3c2=O)cc1 | -11.98 | 4.65 | -6.95
CCc1nnc2ccc(S(=O)(=O)N(Cc3cccc(F)c3)c3ccc(OC)cc3)cn12 | -6.85 | 1.92 | -10.67
